How the values were obtained:
Experiment in all cases: log2 ratio of Biotin-Ahx-Ub-VS probe labelling (fragment/DMSO); higher = less target engagement (more negative = stronger competition), active = hit call of the paper (q ≤ 0.05, log2 ratio ≤ -1)
Settings in all cases: compound concentration: 200 uM; treatment time: 3 h
USP42 = target: T1, USP42 (UniProt Q9H9J4)
T1 sequence (whole entry): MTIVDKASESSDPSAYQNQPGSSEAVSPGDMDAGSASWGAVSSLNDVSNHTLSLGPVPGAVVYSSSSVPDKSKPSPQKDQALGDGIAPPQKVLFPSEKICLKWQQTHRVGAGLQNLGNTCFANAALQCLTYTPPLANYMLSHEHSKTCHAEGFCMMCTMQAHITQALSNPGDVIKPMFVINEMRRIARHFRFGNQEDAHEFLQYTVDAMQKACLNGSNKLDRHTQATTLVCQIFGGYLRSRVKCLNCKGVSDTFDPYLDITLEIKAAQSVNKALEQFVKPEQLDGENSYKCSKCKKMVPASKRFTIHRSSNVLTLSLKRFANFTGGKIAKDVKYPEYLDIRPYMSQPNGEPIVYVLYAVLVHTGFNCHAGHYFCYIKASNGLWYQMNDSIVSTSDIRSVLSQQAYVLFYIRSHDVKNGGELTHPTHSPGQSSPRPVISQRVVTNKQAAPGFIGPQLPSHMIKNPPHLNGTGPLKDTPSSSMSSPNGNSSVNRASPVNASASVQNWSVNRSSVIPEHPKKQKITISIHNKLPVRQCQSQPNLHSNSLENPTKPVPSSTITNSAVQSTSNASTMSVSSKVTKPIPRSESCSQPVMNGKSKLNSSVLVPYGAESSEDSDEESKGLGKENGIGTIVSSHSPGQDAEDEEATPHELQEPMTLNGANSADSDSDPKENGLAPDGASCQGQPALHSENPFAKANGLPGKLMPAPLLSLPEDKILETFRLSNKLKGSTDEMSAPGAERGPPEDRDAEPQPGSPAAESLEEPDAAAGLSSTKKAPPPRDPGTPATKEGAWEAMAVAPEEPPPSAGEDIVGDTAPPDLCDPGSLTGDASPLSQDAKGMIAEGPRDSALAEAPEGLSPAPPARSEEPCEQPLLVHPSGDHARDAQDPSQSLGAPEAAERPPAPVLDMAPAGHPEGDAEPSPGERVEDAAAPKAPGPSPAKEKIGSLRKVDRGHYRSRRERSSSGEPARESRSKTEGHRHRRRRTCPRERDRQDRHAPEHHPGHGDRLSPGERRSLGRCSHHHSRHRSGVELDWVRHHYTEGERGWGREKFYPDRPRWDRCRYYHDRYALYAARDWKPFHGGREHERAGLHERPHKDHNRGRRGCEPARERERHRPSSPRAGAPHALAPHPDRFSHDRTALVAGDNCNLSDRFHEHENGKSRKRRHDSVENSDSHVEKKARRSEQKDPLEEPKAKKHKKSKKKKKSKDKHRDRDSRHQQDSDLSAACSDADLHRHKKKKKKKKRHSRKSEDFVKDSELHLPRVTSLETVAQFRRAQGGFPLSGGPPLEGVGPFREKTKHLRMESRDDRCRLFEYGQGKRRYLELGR
Procedure, shortened: (§1)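 Labelling with Biotin-Ahx-Ub-VS (0.5 µM final, 1 h) followed a 3 h triplicate treatment of HEK293T lysate (495 µg per sample, Tris/CHAPS/IGEPAL buffer with protease inhibitors) with fragment at 200 µM or vehicle. Labelled DUBs were NeutrAvidin-enriched, digested with LysC and trypsin, and run by diaPASEF LC-MS/MS. The values, average log2 fragment/vehicle ratios by unpaired t-test, come from global-median-normalised Spectronaut label-free quantities. Proteins with ≥2 unique peptides were used.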

USP46 = USP46 (UniProt P62068)
Procedure, shortened: as §1

USP47 = target: T2, USP47 (UniProt Q96K76)
T2 sequence (whole entry): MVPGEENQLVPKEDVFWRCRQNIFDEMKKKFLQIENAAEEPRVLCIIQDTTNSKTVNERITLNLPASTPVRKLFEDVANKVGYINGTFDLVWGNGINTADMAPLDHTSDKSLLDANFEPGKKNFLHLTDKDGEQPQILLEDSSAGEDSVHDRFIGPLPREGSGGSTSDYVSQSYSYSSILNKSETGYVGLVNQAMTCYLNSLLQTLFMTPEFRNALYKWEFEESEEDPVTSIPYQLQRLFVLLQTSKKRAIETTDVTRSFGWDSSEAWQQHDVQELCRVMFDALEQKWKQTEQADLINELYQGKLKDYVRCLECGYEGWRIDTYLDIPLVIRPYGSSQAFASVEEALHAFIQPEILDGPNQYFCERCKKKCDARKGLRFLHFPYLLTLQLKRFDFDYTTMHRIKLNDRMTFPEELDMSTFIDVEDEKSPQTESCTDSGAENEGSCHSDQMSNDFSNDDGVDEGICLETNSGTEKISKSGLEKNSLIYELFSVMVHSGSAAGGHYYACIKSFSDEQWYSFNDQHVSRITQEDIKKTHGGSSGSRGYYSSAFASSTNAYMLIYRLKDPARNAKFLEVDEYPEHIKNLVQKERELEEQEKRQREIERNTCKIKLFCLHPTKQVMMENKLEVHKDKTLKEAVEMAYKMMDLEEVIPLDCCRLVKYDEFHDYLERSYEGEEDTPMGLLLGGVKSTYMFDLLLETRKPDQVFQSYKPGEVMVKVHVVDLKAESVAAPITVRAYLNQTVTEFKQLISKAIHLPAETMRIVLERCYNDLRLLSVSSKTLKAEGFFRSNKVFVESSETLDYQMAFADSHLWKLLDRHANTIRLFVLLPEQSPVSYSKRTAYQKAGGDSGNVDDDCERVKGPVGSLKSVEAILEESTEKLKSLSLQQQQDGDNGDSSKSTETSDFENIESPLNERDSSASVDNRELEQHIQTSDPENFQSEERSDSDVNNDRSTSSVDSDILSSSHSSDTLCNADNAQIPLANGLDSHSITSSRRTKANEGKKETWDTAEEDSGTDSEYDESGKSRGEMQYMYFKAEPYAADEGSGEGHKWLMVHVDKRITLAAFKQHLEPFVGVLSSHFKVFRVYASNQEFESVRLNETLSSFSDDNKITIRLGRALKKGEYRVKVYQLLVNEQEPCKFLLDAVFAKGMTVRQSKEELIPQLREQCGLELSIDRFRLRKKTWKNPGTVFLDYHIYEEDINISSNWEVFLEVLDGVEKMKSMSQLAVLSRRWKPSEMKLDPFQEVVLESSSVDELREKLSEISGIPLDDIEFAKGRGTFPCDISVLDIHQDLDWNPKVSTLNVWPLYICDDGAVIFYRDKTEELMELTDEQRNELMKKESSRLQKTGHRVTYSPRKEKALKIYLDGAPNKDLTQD
Procedure, shortened: as §1

USP48 = target: T3, USP48 (UniProt Q86UV5)
T3 sequence (whole entry): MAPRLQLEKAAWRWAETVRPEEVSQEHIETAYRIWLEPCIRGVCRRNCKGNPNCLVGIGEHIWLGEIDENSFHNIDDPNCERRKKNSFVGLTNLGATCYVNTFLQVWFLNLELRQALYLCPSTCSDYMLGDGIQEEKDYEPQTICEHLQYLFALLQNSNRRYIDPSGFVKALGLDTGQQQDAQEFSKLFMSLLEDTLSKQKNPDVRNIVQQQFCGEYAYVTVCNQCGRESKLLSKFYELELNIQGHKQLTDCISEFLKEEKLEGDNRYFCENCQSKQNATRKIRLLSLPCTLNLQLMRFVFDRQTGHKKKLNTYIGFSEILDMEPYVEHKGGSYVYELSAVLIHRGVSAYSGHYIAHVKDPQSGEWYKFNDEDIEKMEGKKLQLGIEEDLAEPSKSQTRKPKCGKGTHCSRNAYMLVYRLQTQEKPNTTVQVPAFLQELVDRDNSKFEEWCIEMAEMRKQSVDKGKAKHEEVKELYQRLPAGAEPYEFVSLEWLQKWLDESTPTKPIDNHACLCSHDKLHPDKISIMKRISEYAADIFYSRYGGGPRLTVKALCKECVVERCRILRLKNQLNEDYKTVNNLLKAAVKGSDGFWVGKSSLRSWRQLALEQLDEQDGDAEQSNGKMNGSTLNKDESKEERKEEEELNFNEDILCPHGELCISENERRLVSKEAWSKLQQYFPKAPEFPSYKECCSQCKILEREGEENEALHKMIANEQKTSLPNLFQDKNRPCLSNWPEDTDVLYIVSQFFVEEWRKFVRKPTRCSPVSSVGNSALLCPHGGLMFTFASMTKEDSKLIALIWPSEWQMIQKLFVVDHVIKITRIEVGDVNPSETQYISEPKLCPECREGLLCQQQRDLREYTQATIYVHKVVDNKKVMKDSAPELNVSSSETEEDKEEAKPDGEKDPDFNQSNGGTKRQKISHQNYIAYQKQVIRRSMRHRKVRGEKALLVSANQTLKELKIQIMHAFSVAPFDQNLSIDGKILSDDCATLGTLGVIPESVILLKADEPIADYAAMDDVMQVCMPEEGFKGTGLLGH
Procedure, shortened: as §1

USP5 = target: T4, USP5 (UniProt P45974)
T4 sequence (whole entry): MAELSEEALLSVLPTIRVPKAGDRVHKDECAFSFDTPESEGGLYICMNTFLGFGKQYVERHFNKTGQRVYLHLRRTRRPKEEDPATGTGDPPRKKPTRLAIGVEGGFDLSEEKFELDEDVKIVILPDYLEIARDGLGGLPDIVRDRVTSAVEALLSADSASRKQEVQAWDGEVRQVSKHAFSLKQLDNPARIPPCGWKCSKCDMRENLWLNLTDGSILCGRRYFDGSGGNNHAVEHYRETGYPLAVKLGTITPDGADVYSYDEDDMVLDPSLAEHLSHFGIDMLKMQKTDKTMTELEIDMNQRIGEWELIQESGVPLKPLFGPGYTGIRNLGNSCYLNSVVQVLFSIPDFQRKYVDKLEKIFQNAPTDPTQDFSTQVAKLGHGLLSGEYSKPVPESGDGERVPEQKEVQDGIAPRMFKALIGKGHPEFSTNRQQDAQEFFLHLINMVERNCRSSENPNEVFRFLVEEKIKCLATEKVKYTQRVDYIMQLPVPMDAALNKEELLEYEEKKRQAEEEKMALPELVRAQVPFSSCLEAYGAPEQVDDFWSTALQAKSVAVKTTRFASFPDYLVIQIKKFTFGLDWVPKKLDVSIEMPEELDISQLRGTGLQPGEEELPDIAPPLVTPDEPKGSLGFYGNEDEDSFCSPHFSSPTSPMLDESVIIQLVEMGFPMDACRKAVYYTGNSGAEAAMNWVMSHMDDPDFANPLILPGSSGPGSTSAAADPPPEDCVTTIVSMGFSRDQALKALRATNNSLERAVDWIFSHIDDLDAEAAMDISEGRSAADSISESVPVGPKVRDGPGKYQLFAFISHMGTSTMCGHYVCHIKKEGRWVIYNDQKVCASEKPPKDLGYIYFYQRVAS
Procedure, shortened: as §1

USP54 = USP54 (UniProt Q70EL1)
Procedure, shortened: as §1

USP7 = USP7 (UniProt Q93009)
Procedure, shortened: as §1

USP8 = target: T5, USP8 (UniProt P40818)
T5 sequence (whole entry): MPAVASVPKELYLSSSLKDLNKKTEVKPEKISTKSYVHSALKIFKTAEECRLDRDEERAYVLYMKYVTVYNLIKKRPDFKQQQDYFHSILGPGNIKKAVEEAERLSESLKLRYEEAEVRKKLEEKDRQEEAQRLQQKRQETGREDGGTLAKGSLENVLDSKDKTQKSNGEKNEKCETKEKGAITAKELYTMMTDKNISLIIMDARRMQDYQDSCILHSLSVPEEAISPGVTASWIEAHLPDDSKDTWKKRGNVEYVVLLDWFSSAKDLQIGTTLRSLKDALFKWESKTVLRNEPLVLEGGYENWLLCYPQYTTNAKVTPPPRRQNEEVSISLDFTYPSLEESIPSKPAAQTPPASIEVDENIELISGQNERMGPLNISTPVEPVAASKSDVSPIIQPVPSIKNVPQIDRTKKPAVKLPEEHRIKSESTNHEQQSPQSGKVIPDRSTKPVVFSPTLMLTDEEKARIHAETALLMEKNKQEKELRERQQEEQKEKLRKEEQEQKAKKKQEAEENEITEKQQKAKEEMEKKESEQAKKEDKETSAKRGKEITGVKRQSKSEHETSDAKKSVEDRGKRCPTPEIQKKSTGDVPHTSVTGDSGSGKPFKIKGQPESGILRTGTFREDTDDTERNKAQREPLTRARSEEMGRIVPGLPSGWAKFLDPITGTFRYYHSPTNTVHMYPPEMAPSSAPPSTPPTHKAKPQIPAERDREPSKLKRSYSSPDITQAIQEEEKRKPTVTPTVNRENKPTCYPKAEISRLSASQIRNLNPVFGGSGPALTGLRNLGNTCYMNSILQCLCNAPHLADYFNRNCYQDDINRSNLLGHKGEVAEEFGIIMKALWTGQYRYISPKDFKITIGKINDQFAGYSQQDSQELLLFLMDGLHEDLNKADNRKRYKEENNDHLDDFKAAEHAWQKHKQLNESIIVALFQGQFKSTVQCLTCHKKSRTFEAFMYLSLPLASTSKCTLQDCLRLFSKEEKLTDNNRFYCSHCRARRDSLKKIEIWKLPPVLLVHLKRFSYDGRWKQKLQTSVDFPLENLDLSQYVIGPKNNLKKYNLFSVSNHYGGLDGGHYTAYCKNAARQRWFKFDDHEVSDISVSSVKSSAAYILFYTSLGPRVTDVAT
Procedure, shortened: as §1

USP9X = USP9X (UniProt Q93008)
Procedure, shortened: as §1

UniProt O00487 = target: UniProt O00487
Procedure, shortened: as §1

Measured: log2 ratio of Biotin-Ahx-Ub-VS probe labelling

Sequence of USP54 (Q70EL1 whole entry): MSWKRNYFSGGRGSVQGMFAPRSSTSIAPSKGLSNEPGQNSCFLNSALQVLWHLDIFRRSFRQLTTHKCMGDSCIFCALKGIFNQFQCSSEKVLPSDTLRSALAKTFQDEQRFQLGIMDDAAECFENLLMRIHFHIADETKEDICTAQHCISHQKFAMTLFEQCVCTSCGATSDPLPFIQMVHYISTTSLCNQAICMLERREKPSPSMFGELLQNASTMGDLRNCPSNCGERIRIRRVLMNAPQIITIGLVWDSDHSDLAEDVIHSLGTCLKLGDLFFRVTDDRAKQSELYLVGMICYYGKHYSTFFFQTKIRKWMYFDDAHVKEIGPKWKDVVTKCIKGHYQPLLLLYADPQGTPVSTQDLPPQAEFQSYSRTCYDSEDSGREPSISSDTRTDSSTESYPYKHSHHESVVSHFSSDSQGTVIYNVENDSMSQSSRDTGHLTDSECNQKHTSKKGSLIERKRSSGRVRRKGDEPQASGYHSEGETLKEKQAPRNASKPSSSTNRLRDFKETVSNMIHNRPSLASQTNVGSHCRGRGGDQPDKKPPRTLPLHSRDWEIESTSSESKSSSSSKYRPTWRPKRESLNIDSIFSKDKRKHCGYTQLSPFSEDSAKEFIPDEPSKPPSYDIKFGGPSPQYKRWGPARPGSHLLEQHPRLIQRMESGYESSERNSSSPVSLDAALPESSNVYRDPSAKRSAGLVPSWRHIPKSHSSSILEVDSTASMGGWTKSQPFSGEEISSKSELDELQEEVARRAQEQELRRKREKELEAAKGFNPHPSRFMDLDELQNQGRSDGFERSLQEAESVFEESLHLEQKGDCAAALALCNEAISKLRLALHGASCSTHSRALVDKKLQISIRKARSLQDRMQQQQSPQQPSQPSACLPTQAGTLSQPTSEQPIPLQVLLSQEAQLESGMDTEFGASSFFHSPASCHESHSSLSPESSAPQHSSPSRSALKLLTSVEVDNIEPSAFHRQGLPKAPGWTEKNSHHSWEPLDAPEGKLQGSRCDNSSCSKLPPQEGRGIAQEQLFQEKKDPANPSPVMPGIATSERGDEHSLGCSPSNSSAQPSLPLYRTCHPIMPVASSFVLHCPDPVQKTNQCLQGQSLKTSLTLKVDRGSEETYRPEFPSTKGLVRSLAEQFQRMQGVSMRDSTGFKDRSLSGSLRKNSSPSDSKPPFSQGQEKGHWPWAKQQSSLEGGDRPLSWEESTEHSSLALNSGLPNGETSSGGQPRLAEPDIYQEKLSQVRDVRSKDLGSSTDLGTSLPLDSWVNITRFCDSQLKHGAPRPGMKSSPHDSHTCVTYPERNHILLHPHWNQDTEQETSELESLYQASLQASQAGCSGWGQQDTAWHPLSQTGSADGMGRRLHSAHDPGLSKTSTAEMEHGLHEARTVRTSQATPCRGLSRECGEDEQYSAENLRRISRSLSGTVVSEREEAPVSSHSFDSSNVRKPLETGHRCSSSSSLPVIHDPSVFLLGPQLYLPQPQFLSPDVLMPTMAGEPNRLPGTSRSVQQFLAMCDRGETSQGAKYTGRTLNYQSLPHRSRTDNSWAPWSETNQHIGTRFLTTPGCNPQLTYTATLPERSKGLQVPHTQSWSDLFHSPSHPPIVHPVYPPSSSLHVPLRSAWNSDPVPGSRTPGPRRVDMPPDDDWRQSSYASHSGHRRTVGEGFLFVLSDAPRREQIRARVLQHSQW
Sequence of USP9X (Q93008 whole entry): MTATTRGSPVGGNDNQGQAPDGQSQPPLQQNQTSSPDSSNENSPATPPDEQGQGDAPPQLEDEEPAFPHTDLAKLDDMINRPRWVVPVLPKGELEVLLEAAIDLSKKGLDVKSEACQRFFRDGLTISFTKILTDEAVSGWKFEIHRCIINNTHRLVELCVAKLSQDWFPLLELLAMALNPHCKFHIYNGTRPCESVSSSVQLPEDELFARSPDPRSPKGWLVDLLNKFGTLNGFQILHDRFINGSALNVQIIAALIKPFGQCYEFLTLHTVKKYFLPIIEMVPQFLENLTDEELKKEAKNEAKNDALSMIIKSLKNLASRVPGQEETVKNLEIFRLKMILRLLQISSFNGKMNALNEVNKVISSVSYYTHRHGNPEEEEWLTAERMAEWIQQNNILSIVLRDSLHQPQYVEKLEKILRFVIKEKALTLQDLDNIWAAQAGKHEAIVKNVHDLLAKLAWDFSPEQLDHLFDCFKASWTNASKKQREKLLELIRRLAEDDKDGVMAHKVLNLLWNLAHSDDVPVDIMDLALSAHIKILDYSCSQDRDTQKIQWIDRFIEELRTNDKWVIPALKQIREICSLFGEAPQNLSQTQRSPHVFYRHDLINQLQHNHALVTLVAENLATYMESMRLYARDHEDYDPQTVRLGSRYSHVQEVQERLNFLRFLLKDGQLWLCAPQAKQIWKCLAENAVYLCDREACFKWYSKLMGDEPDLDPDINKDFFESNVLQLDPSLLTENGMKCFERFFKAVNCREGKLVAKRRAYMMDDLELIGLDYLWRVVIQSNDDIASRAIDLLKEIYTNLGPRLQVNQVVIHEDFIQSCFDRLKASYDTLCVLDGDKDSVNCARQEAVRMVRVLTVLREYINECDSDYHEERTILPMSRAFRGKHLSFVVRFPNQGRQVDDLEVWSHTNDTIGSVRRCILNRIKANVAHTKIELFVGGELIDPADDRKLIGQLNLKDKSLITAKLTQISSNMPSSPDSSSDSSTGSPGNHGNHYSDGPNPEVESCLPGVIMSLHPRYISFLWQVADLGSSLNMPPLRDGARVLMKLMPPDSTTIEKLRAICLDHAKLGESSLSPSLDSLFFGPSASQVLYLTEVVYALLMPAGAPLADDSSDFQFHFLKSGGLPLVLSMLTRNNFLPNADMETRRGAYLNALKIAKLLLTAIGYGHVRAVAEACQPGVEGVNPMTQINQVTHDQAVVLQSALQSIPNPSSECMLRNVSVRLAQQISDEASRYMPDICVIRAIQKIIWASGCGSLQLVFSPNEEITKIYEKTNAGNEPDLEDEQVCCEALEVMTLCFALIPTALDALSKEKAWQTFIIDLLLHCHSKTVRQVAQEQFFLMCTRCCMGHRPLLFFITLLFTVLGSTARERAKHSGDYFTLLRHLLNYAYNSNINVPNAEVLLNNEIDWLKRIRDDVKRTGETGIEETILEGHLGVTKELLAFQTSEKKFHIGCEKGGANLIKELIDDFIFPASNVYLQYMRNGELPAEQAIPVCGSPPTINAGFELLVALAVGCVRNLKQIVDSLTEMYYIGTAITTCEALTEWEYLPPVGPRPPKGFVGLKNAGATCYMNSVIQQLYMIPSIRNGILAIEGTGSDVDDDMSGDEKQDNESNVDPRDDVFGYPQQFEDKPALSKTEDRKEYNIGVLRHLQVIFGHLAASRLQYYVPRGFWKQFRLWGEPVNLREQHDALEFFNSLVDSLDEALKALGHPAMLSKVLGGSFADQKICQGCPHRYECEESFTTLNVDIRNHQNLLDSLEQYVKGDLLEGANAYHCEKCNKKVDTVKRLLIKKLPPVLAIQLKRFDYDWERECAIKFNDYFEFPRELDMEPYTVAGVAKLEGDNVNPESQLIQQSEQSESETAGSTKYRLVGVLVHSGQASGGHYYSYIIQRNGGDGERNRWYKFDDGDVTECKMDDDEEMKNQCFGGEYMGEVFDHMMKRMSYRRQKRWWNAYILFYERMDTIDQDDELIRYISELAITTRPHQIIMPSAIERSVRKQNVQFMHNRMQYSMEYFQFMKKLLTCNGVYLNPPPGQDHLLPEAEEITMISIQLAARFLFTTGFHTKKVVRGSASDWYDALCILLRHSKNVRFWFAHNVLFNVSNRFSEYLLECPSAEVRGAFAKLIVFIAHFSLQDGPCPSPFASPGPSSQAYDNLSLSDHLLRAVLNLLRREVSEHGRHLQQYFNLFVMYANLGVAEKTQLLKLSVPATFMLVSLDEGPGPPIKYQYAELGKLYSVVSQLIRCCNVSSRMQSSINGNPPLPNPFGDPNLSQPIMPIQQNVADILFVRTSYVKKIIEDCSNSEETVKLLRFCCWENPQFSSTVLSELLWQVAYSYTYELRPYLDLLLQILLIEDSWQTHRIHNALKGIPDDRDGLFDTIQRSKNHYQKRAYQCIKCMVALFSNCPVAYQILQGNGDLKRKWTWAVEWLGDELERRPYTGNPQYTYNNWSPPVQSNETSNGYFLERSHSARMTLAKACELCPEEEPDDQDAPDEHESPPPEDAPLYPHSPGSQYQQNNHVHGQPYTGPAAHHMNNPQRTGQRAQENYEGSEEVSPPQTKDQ
Sequence of USP46 (P62068 whole entry): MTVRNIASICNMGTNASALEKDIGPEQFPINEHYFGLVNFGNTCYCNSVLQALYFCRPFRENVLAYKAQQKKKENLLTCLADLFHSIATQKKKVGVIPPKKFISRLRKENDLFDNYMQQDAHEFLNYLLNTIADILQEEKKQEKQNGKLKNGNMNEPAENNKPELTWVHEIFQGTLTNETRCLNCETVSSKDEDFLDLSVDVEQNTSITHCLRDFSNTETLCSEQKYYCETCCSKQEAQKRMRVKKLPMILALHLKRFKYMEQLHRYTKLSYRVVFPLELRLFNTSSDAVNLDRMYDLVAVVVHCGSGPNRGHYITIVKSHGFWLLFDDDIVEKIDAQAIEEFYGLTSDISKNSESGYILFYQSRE
Sequence of UniProt O00487 (O00487 whole entry): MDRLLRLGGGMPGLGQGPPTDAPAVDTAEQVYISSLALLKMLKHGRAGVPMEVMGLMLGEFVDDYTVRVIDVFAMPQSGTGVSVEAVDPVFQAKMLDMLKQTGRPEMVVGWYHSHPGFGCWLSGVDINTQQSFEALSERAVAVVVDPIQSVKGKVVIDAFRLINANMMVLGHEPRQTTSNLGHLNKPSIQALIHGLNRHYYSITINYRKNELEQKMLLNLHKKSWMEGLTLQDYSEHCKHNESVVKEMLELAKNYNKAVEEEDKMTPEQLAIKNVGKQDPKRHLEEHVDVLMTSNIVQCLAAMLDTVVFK

CC(NC(=O)CCl)c1cnn(C2CC2)c1 (stereo not given)
inactive: USP42 0.309 | USP46 -0.113 | USP47 -0.514 | USP48 0.0173 | USP5 -0.392 | USP54 0.76 | USP7 -0.323 | USP8 -0.373 | USP9X -0.227 | UniProt O00487 -0.0263

— the supplement of paper PMC11732987, “Enantioselective OTUD7B fragment discovery through chemoproteomics screening and high-throughput optimisation” (Communications Chemistry, 2025)
